Test results as given in PubChem BioAssay (NCI).
This is part of a sample that, as a whole, favours compounds with a hit. Of some 83,000 tested, about 20% had one in any assay.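 Values shown are percent growth following 48 h exposure of cells in 96-well plates to a single concentration of compound; below 10 was considered active.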 Unmarked numbers belong to inactive results. Activity calls are given as the source filed them.

What follows are molecules tested on HOP-62 NSCLC (assay: NCI-60 one-dose screen, 48 h (100 = growth as untreated, 0 = no growth, -100 = all killed)). Conditions: 10 µM unless noted.
Method: Growth inhibition of the HOP-62 human Non-Small Cell Lung tumor cell line is measured as a screen for anti-cancer activity. Cells are grown in 96 well plates and exposed to the test compound for 48 hours. Compounds are tested at a single concentration, which is 10^-5 M for most compounds. The reported endpoint is percent growth (GI% or GIPRCNT), where numbers from 0 - 100% represent growth inhibition, and numbers from -100% - 0 represent cell death. For example, a value of 40 represents 60% growth inhibition. A value of 0 means no net growth occurred over the course of the experiment. A value of -40 indicates 40% of cells at the beginning of the experiment died by the end of the experiment. A value of -100 means all cells are dead at the end of the experiment.
NCI-60 Human Tumor Cell Lines Screen was performed using the standard one-dose NCI protocol, which is described in more detail at https://dtp.cancer.gov/discovery_development/nci-60/default.htm.
Compounds with GIPRCNT values below 10 were considered active. Activity score was based on GIPRCNT using the following formula: […]
Score is 0 for GIPRCNT values of 100 or above, 50 for GIPRCNT values of 0, and 100 for GIPRCNT values of -100.

Row | Compound | growth
1 | CC(=O)/C(=C/c1ccc([N+](=O)[O-])cc1)C(=O)c1ccccc1 | 79.8%
2 | CCOC(=O)C(=CNc1cnc(Nc2ccc(N3CCOCC3)cc2)nc1Oc1ccc(OC)cc1)C(=O)OCC | 23.5%
3 | CNC1=CC(=O)c2c(C(=O)OC)c(C)[n+]([O-])c(C)c2C1=O | 97.9%
4 | COc1ccc2nc(Cl)c(/C=C3\CC(c4ccccc4)=NN(c4ccccc4)C3=O)cc2c1 | 48.4%
5 | Cc1cn(-c2cc(NC(=O)c3cncc(C#Cc4c(N)ncc5ccc(F)cc45)c3)cc(C(F)(F)F)c2)cn1 | 67.3%
6 | Cc1c2cccnc2c(C)c2c1c1cc(CO)ccc1n2C | 30.5%
7 | O=C1/C(=C/c2ccc(F)cc2)CN(C(=O)C(Cl)Cl)C/C1=C\c1ccc(F)cc1 | -19.1% (active)
8 | C=C1CC[C@@H]2C(C)(C)[C@@H](O)CC[C@@]2(C)[C@@H]1COc1ccc2ccc(=O)oc2c1 | 103%
9 | N#Cc1c(-c2ccccc2)nc(SCc2nnc(-c3ccc(Cl)cc3)o2)[nH]c1=O | 63.7%
10 | Cc1ccc(S(=O)(=O)Oc2ccc3sc4cccc(NCCN(C)C)c4c(=O)c3c2)cc1 | -89.6% (active)
11 | CO[C@H]1CC(=O)n2c3ccccc3c3c4c(c5c6ccccc6n1c5c32)C(=O)NC4=O | 54.4%
12 | C=C1C(=O)O[C@H]2[C@H]1CC/C(COC(=O)/C=C\C(=O)NCc1ccc(Cn3c(=O)sn(CCCCC)c3=O)cc1)=C\CC[C@@]1(C)O[C@@H]21 | 104%
13 | C[C@]1(O)CC(=O)[C@]2(O)C3=C(C=C[C@]2(O)C1)C(=O)c1c(O)cccc1C3=O | 49%
14 | Cc1ccc(-c2csc(NC(=O)c3ccccc3CN3C(=O)c4ccccc4C3=O)n2)cc1 | 99.1%
15 | COc1ccc(Oc2nc(Nc3ccc(N4CCOCC4)cc3)ncc2NC(=O)Nc2cc(OC)cc(OC)c2)cc1 | 48.2%
16 | C=C1C(=O)O[C@H]2[C@H]1CC/C(COC(=O)c1cc3cc(Cl)ccc3[nH]1)=C\CC[C@@]1(C)O[C@@H]21 | -63.6% (active)
17 | Cn1cc(-c2csc(-c3c[nH]c4ccc(F)cc34)n2)c2ccnc(Cl)c21 | 98.2%
18 | CCN1C(=O)N(CC)C2C1NN=c1s/c(=C\c3cnc(C)n3C)c(=O)n12 (stereo not given) | 34.4%
19 | N#Cc1ccc(O)c(C2=NCC(Cc3ccccc3)O2)c1 (stereo not given) | 24.1%
20 | COc1ccc(C#Cc2ccc(=O)oc2-c2cc(OC)c(OC)c(OC)c2)cc1O | 28.6%

Row | Compound | growth
21 | COC(=O)c1c2c(n3ccccc13)C(=O)c1ccccc1C2=O | 68.7%
22 | O=C(Nc1ncc(Cc2ccccc2)s1)c1ccc2c(c1)OCCCO2 | 31.9%
23 | CN1CCN(C(=S)SCCCCOc2cc(=O)oc3ccccc23)CC1 | 79.6%
24 | CC1(C)CC[C@]2(C(=O)N[C@H](CO)Cc3ccccc3)CC[C@]3(C)C(=CC[C@@H]4[C@@]5(C)CCCNC(C)(C)[C@@H]5CC[C@]43C)[C@@H]2C1 | 89%
25 | CCOC(=O)C1=C(C)/C(=C\c2[nH]c(C)c(C(=O)OCC)c2C)N=C1C | 83.2%
26 | O=C(/C=C/c1ccc(Oc2ccc(Br)cc2)cc1)c1ccc(Br)cc1 | 99.9%
27 | O=C1Nc2ccccc2C1(c1c[nH]c2ccccc12)c1c[nH]c2ccccc12 | 49.3%
28 | CCOc1cccc(/C=N/NC(=O)c2cccc(Nc3ccnc(C(F)(F)F)c3)c2)c1O | 12.3%
29 | COC(=O)c1cc(Br)ccc1O | 103%
30 | C=C(CNCCc1ccc(O)cc1)[C@@H]1CC[C@]2(CO)CC[C@]3(C)[C@H](CC[C@@H]4[C@@]5(C)CCC(=O)C(C)(C)[C@@H]5CC[C@]43C)[C@@H]12 | 84.4%
31 | C/C=C(\C)C(=O)N[C@H]1C(O)C[C@]2(C)C3CC[C@@]4(C)C(CC[C@@H]4C(C)N(C)C)C3CCC2C1O (stereo not given in full) | 86.8%
32 | C=C(C)[C@@H]1CC[C@]2(C)[C@H](CC=C3[C@@H]4CC(C)(C)CC[C@]4(CO)CC[C@]32C)[C@@]1(C)CCCN | 63.9%
33 | O=S(=O)(Nc1cc(Sc2cccc3cccnc23)c(O)c2ccccc12)c1ccccc1 | 47.3%
34 | C#CCOc1cccc(-c2ncnc3cc(NC(=O)C=C)ccc23)c1 | 36.4%
35 | COc1ccc(/C=C/c2ccc3ccccc3n2)c(OC)c1 | 74.4%
36 | C=C1C(=O)O[C@H]2[C@H]1CC/C(COC(=O)c1ccc(C(=O)O)s1)=C\CC[C@@]1(C)O[C@@H]21 | 75%
37 | COc1cc2c(c(OC)c1OC)C(=O)CC(c1cccc(NC(=O)c3ccc(C#N)cc3)c1)O2 (stereo not given) | 73.6%
38 | CN1CCN(Cc2ccc(NC(=O)c3cncc(C#Cc4cnc5ccc(Cl)nn45)c3)cc2C(F)(F)F)CC1 | -15.7% (active)
39 | CN1C(=O)/C(=C/c2ccc(C(=O)Nc3ncc(Cc4cccc(Cl)c4)s3)cc2)SC1=S | 62.9%
40 | Nc1nc(NC(=O)Nc2ccc(C(=O)O)cc2)nn1-c1ccc(S(N)(=O)=O)cc1 | 93.6%
